Measured values reported in PubChem BioAssay (Tox21).
Records with an inconclusive call do not appear. Calls of active or inactive are those of the source. Unless noted, calls come from the whole dose curve; as a rule, active = well fitted curve in the direction sought with a large enough effect in the repeat runs; inconclusive = weak or mixed curves; inactive = no such curve, though single readings can be large; an effect the other way counts as inactive or inconclusive.

Columns and labels:
[1] = qHTS assay to identify small molecule agonists of the estrogen receptor alpha (ER-alpha) signaling pathway in the presence of an antagonist - cell viability counter screen (AID 1259386); settings: VM7Luc4E2 viability, CellTiter-Fluor fluorescence, 22 h; series mostly up to 92.4 µM;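 note: cells exposed to compounds for 22 h at 37 °C before the viability read; nearly all actives have a fitted effect of over 30% in size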
Outline: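 VM7Luc4E2 cells (endogenous full-length ER-alpha, 4×ERE-luciferase) were held 5 days in phenol red-free medium with 10% charcoal-stripped FBS, plated, then given 10.0nM ICI-182,780 and compounds at 15 concentrations for 22hr at 37C; viability read by CellTiter-Fluor fluorescence.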

[2] = target: Progesterone receptor (Homo sapiens) (UniProt P06401); test: qHTS assay to identify small molecule antagonists of the progesterone receptor (PR) signaling pathway (AID 1346795; active = well fitted inhibition curve with a large enough effect in the signal ratio in the repeat runs, not every such curve was filed as active; the % refers to the signal ratio); settings: PR-UAS-bla HEK293T, beta-lactamase FRET ratio, 16 h; series mostly up to 92.4 µM
Outline: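 PR-UAS-bla HEK293T cells carrying a UAS-driven beta-lactamase reporter were plated in medium with 2% charcoal-stripped FBS and rested 6 hr at 37C. Compounds were added with 1 nM R5020 (final) for 16 hr, then FRET substrate loaded 2 hr at room temperature.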

[3] = qHTS assay to identify small molecule antagonists of the progesterone receptor (PR) signaling pathway - cell viability counter screen (AID 1346798); settings: PR-UAS-bla HEK293T viability, CellTiter-Glo luminescence, 16 h; series mostly up to 92.4 µM; note: nearly all actives have a fitted effect of over 50% in size
Outline: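 PR-UAS-bla HEK293T cells in medium with 2% charcoal-stripped FBS were treated with compounds plus R5020 for 16 hr at 37C. Cell viability was then read by CellTiter-Glo luminescence after 30 min at room temperature in the same wells.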

[4] = qHTS assay to identify small molecule antagonists of the TGF-beta/Smad signaling pathway - cell viability counter screen (AID 1346824); settings: SBE-bla HEK293T viability, CellTiter-Glo luminescence; series mostly up to 76.8 µM; note: nearly all actives have a fitted effect of over 50% in size
Outline: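 Cytotoxicity counter-screen run in the same wells as the beta-lactamase Smad reporter read: CellTiter-Glo luminescence after 30 min at room temperature. HEK 293T SBE-bla cells had 5 hr compound exposure at 37 C with TGF-beta1 (0.25 ng/mL stock).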

[5] = qHTS assay to identify small molecule agonists of the TGF-beta/Smad signaling pathway - cell viability counter screen (AID 1346829); settings: SBE-bla HEK293T viability, CellTiter-Glo luminescence, 5 h; series mostly up to 76.8 µM; note: top concentration of the series differs between compounds; nearly all actives have a fitted effect of over 45% in size
Outline: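 Same-well cytotoxicity: CellTiter-Glo added after the 2 hr room-temperature beta-lactamase substrate step, luminescence measured 30 min later; cells had 5 hr of compound at 37 C.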

[6] = qHTS assay to identify small molecule agonists of the TGF-beta/Smad signaling pathway (AID 1346859; active = well fitted activation curve with a large enough effect in the signal ratio in the repeat runs, not every such curve was filed as active; the % refers to the signal ratio); settings: SBE-bla HEK293T, TGF-beta/Smad beta-lactamase reporter, 5 h; series mostly up to 76.8 µM
Outline: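 HEK 293T cells stably carrying a beta-lactamase reporter driven by the Smad binding element were seeded overnight, exposed to DMSO-dissolved compounds for 5 hr at 37 C, 5% CO2, then loaded with FRET substrate for 2 hr at room temperature.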

[7] = target: Thyrotropin-releasing hormone receptor (Homo sapiens) (UniProt P34981); test: qHTS assay to identify small molecule antagonists of the thyrotropin-releasing hormone receptor (TRHR) signaling pathway (AID 1346877; active = well fitted inhibition curve with a large enough effect in the repeat runs, not every such curve was filed as active); settings: TRHR-HEK293, TRH-induced calcium fluorescence, antagonist mode; series mostly up to 51.3 µM
Outline: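 TRHR-expressing HEK293 cells were seeded, cultured 18 h at 37 °C, then loaded with calcium dye for 2 h. Compounds were pre-incubated 5 min at room temperature before 1 nM TRH (final) was added, and kinetic fluorescence was recorded for 3 min.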

[8] = qHTS assay to identify small molecule agonists of the progesterone receptor (PR) signaling pathway - cell viability counter screen (AID 1346799; calls by dose curve; note: nearly all actives have a fitted effect of over 45% in size); settings: PR-UAS-bla HEK293T viability, CellTiter-Glo luminescence, 16 h; series mostly up to 92.4 µM
Outline: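 PR-UAS-bla HEK293T cells, 3,000 per well in medium with 2% charcoal-stripped FBS, were preincubated 6 hr at 37C, then exposed to compounds for 16 hr; viability was read as CellTiter-Glo luminescence after 30 min at room temperature.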

Measured: Potency

Progesterone receptor (Homo sapiens), sequence (P06401 whole entry, looked up): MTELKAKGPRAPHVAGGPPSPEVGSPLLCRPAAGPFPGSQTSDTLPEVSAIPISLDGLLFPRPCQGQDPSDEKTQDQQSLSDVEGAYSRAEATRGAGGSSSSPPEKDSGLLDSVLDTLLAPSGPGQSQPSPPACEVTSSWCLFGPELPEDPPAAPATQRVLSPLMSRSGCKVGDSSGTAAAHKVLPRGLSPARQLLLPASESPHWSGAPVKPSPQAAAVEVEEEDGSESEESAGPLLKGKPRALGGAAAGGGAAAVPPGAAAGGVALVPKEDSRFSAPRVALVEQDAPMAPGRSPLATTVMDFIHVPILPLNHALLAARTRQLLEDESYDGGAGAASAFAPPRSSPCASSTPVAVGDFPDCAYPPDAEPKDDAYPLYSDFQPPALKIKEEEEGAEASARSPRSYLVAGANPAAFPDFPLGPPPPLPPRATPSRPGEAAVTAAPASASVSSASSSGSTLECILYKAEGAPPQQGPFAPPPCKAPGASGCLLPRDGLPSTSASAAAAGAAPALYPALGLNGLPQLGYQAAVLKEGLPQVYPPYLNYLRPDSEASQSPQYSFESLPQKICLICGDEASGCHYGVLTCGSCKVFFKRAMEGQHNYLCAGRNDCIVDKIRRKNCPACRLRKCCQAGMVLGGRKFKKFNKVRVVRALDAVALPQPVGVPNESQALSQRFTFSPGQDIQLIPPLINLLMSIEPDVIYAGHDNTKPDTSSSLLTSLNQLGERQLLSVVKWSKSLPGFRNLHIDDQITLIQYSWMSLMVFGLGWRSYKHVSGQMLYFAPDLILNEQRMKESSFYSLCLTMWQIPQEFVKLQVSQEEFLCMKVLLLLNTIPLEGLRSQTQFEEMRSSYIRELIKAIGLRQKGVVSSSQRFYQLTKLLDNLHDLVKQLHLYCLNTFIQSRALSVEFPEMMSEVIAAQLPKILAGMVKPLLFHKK
Thyrotropin-releasing hormone receptor (Homo sapiens), sequence (P34981 whole entry, looked up): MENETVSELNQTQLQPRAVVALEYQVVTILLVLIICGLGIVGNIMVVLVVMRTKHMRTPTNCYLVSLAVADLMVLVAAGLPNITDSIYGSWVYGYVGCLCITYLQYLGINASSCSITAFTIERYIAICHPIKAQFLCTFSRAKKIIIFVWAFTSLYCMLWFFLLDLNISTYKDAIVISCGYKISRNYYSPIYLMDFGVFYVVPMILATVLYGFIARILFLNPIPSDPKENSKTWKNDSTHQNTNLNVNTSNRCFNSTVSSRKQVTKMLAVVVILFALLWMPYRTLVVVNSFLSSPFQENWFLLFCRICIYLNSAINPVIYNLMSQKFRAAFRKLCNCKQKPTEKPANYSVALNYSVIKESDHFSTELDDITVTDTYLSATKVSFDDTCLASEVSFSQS

CC/C=C1/OC(=O)c2ccccc21
not listed: [8]
inactive: all other assays above

CCN(CC)CCNC(=O)COc1ccc(OC)cc1
not listed: [2] | [7]
inactive: all other assays above

C[C@H]1c2cccc(O)c2C(O)=C2C(=O)[C@]3(O)C(O)=C(C(N)=O)C(=O)[C@@H](N(C)C)[C@@H]3[C@@H](O)[C@@H]21
inactive: [1] | [3] | [8] | [4] | [5]
